From PubChem BioAssay (NCATS)
Inconclusive results are not listed. A call without a number means that no potency is given here. Calls of active or inactive are those of the source. Calls follow the shape of the dose curve; as a rule, active = well fitted curve in the direction sought with a large enough effect; inconclusive = small, poorly fitted or top-dose-only effect, or another doubt; inactive = no such curve, though single readings can be large; an effect the other way counts as inactive or inconclusive.

Target: Rap guanine nucleotide exchange factor 3 (Homo sapiens) (UniProt O95398)
Sequence (O95398 whole entry, looked up): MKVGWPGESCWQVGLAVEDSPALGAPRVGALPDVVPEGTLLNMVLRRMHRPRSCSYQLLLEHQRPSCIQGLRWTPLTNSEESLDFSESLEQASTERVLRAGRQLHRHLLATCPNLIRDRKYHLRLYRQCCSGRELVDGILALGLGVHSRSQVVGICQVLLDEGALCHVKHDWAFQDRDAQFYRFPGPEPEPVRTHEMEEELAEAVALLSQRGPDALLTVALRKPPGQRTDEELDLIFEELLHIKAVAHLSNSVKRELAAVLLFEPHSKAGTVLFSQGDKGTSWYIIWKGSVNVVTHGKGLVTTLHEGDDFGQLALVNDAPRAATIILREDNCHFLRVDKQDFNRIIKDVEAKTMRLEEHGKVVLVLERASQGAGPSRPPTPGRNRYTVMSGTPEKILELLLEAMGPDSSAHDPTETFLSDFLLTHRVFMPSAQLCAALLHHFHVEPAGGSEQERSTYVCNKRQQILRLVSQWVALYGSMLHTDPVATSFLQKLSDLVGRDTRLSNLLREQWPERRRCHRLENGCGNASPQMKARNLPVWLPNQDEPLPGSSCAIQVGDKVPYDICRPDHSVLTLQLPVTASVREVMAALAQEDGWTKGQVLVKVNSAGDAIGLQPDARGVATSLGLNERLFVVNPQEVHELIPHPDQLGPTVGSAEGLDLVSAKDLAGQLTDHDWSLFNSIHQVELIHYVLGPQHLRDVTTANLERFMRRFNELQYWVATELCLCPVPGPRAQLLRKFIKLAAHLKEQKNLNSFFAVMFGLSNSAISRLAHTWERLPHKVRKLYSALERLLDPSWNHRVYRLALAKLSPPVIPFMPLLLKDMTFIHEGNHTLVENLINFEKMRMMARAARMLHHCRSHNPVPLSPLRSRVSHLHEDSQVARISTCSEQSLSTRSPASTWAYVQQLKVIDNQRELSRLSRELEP
Assay: Counterscreen qHTS for antagonist of cAMP-regulated guanine nucleotide exchange factor 3 (EPAC1) (AID 1645888);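 also: fluorescence loss as bound BODIPY-GDP is released from Rap1B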
Settings: Rap1B-BODIPY-GDP nucleotide exchange, fluorescence; series mostly up to 154 µM
Procedure, shortened: (§1)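 Rap1B-BODIPY-GDP 250 nM + GDP 50 uM; cpds 7-pt, final 9.74 nM–152 uM (activator mode) or from 7.32 nM upwards (inhibitor mode); RT; FI 480/540 nm at 5 and 30 min, then ± cAMP, reread.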

Row | SMILES | activity change, negative = inhibition | Potency
1 | Cc1ccccc1N=C(c1ccccc1)C1C(=O)c2ccccc2C1=O | -5.51% [at 30.8 µM] (inactive) | 
2 | CSc1ccc(/C=N/NC(=O)CN2CCN(Cc3ccc(Cl)cc3)CC2)cc1 |  | inactive
3 | CCOC(=O)c1c(NC(=O)c2ccccc2OCC)sc2c1CCC(CC)C2 (centres undefined) |  | inactive
4 | CCOC(=O)C1=CCN(S(=O)(=O)c2ccc(C)cc2)C1c1cccc(Cl)c1 (centres undefined) |  | inactive

Target: Rap guanine nucleotide exchange factor 3 (Homo sapiens) (UniProt O95398)
Assay: Counterscreen qHTS for agonist of cAMP-regulated guanine nucleotide exchange factor 3 (EPAC1) (AID 1645889); also: nearly all actives have a fitted effect of over 40% in size; also: potency is read from the fitted curve at half-maximal effect
Settings: EPAC1 Rap1B-BODIPY-GDP exchange, fluorescence; series mostly up to 154 µM
Procedure, shortened: as §1

Row | SMILES | activation | Potency
5 | COc1cccc(C(=O)NC(=S)N2c3ccccc3CC2C)c1OC (centres undefined) | 14.2% [at 30.8 µM] (inactive) | 
6 | COc1ccc(OCC(=O)OCCNC(=O)c2cccnc2)cc1 | 0.499% [at 30.8 µM] (inactive) | 
7 | O=C1COc2ccc(C(=O)COC(=O)c3ccc([N+](=O)[O-])cc3Cl)cc2N1 |  | inactive
8 | Cc1cccc(C)c1Nc1nn2c(=O)c3cc4c(cc3nc2s1)OCO4 |  | inactive
9 | O=C(c1ccco1)N(Cc1cccs1)c1ccc(F)cc1 |  | inactive
10 | Cc1ccc(N=Cc2cc(Cc3ccccc3Cl)cc([N+](=O)[O-])c2O)c(O)c1 |  | inactive
11 | O=C(O)c1ccc(/C=N/NC(=O)c2ccc(CN3c4cccc5cccc(c45)S3(=O)=O)cc2)cc1 | 13.7% [at 30.8 µM] (inactive) | 
12 | C/C(Cc1ccccc1)=N\NC(=O)c1cccnc1 | 15.7% [at 30.8 µM] (inactive) | 
13 | COc1cccc2c1Oc1ncccc1N(C(=O)CCC(=O)NCc1cccc(C)c1)C2 |  | inactive
14 | CCOc1ccc2nc(S(=O)(=O)NC(=O)C3(C)CCN3C(=O)CCc3cccs3)sc2c1 (centres undefined) | 4.36% [at 30.8 µM] (inactive) | 
15 | CCOc1cc(/C=C2\SC(=S)N(NS(=O)(=O)c3ccc(C)cc3)C2=O)ccc1O |  | inactive
16 | COc1ccc(C2c3ccsc3CCN2C(C)=O)cc1 (centres undefined) |  | inactive
17 | CCC(C)(C)NC(=O)C(c1ccccn1)N(C(=O)c1csnn1)C1CCCCC1 (centres undefined) |  | inactive
18 | O=C1CCC/C(=N/NC(=O)c2sc3ccccc3c2Cl)C1 |  | 22.4 µM (active)
19 | CCN(CC)c1ccc2cc(C(C)=O)c(=O)oc2c1 |  | 50.1 µM (active)
20 | COC(=O)c1ccccc1NC(=O)c1nn(-c2ccc(OC)cc2)c(=O)c2c1c1ccccc1n2C |  | inactive
21 | CCOC(=O)C1=C(CC)OC(N)=C(C#N)C1c1ccc(OC)c(OC)c1OC (centres undefined) | 8.26% [at 30.8 µM] (inactive) | 
22 | Cc1cccn2cc(CCNC(=O)c3ccco3)nc12 | 19.7% [at 30.8 µM] (inactive) | 
23 | COC(=O)c1ccc2nc(-c3ccccc3)c(Cc3ccccc3C(F)(F)F)n2c1 |  | inactive
24 | Cc1cc(-c2nn(-c3ccccc3F)cc2CN2CCCC(O)C2)c(C)s1 (centres undefined) | 23.9% [at 30.8 µM] (inactive) | 

Row | SMILES | activation | Potency
25 | O=c1[nH][nH]c(-c2ccccc2O)c1C(C[N+](=O)[O-])c1ccc(Cl)cc1Cl (centres undefined) |  | inactive
26 | COc1cccc2c1OC1(C)CC2/C(=C(\C)O)C(=O)N1 (centres undefined) |  | inactive
27 | COc1ccc(S(=O)(=O)NC(CCSC)C(=O)NC2CCCCC2)cc1 (centres undefined) |  | inactive
28 | CSc1ccccc1C(=O)Nc1ccc(C)cc1C | -3.4% [at 30.8 µM] (inactive) | 
29 | Cc1c2cn[nH]c(=O)c2c(C)n1-c1ccccc1 |  | inactive
30 | Cc1[nH][nH]c(=O)c1C(c1c(C)[nH][nH]c1=O)c1cn(Cc2cccc3ccccc23)c2ccccc12 |  | 12.6 µM (active)
31 | CCc1ccccc1N(C)S(=O)(=O)c1ccc2[nH]cc(C(=O)N3CCc4ccccc43)c(=O)c2c1 | 15.8% [at 30.8 µM] (inactive) | 
32 | O=C1C2CCCN2C(c2ccccc2F)N1c1cccc(Cl)c1 (centres undefined) | 9.98% [at 30.8 µM] (inactive) | 
33 | CC(=O)NNC(=O)c1sc(=S)n2c1[nH]c(=O)c1sccc12 |  | inactive
34 | Cc1ccc(C2CC(=O)Oc3cc(C)c(Br)c(C)c32)cc1 (centres undefined) |  | inactive
35 | O=C(O)c1ccc(N/N=C/c2cccc(C(F)(F)F)c2)cc1 |  | inactive
36 | CC(=O)Nc1cc(C(=O)NCc2ccco2)ccc1Sc1ccc(C)cc1 | 6.12% [at 30.8 µM] (inactive) | 
37 | O=C(C1=C(O)C(=O)N(c2nc3ccc(Cl)cc3s2)C1c1ccco1)c1ccco1 (centres undefined) |  | inactive
38 | CC1(C(=O)NS(=O)(=O)c2ccc3c(c2)CCO3)CCN1C(=O)C1(c2ccc(Cl)cc2)CCC1 (centres undefined) | 34% [at 30.8 µM] (inactive) | 
39 | COc1ccc(N(C(=O)c2ccco2)S(=O)(=O)c2cc(OC)ccc2OC)cc1 |  | inactive
40 | COc1ccc(S(=O)(=O)N2CCCCC2)cc1C(C)C |  | inactive
41 | Cc1ccccc1N=C(c1ccccc1)C1C(=O)c2ccccc2C1=O | 13.3% [at 30.8 µM] (inactive) | 
42 | CSc1ccc(/C=N/NC(=O)CN2CCN(Cc3ccc(Cl)cc3)CC2)cc1 |  | inactive
43 | CCOC(=O)c1c(NC(=O)c2ccccc2OCC)sc2c1CCC(CC)C2 (centres undefined) |  | inactive
44 | CCOC(=O)C1=CCN(S(=O)(=O)c2ccc(C)cc2)C1c1cccc(Cl)c1 (centres undefined) |  | inactive
